Our source for the growth values is PubChem BioAssay (NCI).

Molecules are shown by their SMILES. This is part of a sample that, as a whole, favours compounds with a hit. Of some 83,000 tested, about 20% had one in any assay.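 Cell lines were cultured in 96-well plates, exposed to a single compound concentration, and assessed for percent growth 48 hours later.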 Activity calls are given as the source filed them. How the source made its calls: active means growth percent below 10; inactive means the rest.

The assay concerns PC-3 prostate. The experiment in a line: NCI-60 one-dose screen, 48 h (100 = growth as untreated, 0 = no growth, -100 = all killed). Conditions: 10 µM unless noted.
With `O=C1/C(=C\c2cccn2Cc2ccc(F)cc2)c2ccccc2N1c1c(Cl)cccc1Cl`, the growth was 52% (inactive).

In the case of `CC(C)(C)c1ccc(Cn2c(-c3nonc3N)nc3ccccc32)cc1`, the growth is 67.4% (inactive).

As to `CSC(=S)N/N=C(\C)c1ccccn1`, the growth was 27% (inactive).

Turning to `CCC(C)C1NC(=O)c2nc(oc2-c2ccccc2)-c2csc(n2)-c2csc(n2)-c2nc(oc2C)-c2coc(n2)CNC(=O)C(C(C)CC)NC1=O` (centres undefined), the growth was -85.6% (active).

On to `CCOC(=O)C1=C(C)NC(SCc2nnc(-c3ccc(Cl)cc3)o2)=NC1c1ccc(Br)cc1` (centres undefined), for which the growth is 48.8% (inactive).

Turning to `CC(CN1CCN(C)CC1)CN1c2ccccc2Sc2ccc(C(F)(F)F)cc21` (centres undefined), the growth is 31.3% (inactive).

For the molecule `Cc1[nH]nc2ccc3nc(-c4ccc5[nH]ncc5c4)c4c(c3c12)CCCC4`, the growth was 26.5% (inactive).

Regarding `CCCOC(=O)C1c2cc3c(cc2CC(C)C1C(=O)OCCC)OCO3` (centres undefined), the growth was 82.9% (inactive).

In the case of `COc1cc(C2CC(c3ccc(Nc4ccnc5cc(Cl)ccc45)cc3)=NN2c2ccccc2)cc(OC)c1OC` (centres undefined), the growth is 60.8% (inactive).

Take `CC(=O)c1c(C)nc(-c2cc(C)cc(Cl)c2)nc1-c1cccc(Oc2ccccc2)c1`: the growth was 53.4% (inactive).

As for `CC(C)NC(=O)OCC#CCOC(=O)NC(C)C`, the growth is 97% (inactive).

For `Cc1nc2c(-c3cnc(N)nc3)nc(N3CCOCC3)nc2n1C(C)C`, the growth was 14.4% (inactive).

With `[Ag].[Ag].[NH-]S(=O)(=O)c1ccc(N=Nc2cc(N=Nc3ccc(S([NH-])(=O)=O)cc3)c3c(NC(=O)C(Cl)Cl)cccc3c2OC(=O)C(Cl)Cl)cc1.[c-]1nccs1.[c-]1nccs1`, the growth was 48.2% (inactive).

As for `Nc1ccc(N(O)/C=C2\C=CC=CC2=O)cc1N`, the growth is 69.6% (inactive).

Regarding `Cc1nc2ccc(Nc3nc(N4CCOCC4)nc(N4CCN(C)CC4)n3)cc2n1Cc1ccccc1`, the growth is 90% (inactive).

`CC(C)CC(NC(=O)C(CCCN=C(N)N)NC(=O)OCc1ccccc1)C(=O)NC(CNC(=O)/C=C/c1ccccc1)C(C)C` (centres undefined): the growth is 89.2% (inactive).

`CCOC(=O)c1ccc(NCCC(=O)O)cc1`: the growth is 91.7% (inactive).

Consider `Cc1ccc(-c2cnc3sc4ccc(Cl)cc4n23)cc1`, for which the growth was 82.6% (inactive).

For `COc1cc(C)c2c(=O)c3c(oc2c1)C(=O)c1c(O)c(OC)cc(O)c1C3=O`, the growth was -8.33% (active).

Regarding `O=C(OCc1ccc2c(Br)cc(Br)c(O)c2n1)c1cc2ccccc2[nH]1`, the growth is -55.6% (active).

`CN1CCN(Cc2ccc(NC(=O)c3cncc(C#Cc4cnc5cccnn45)c3)cc2C(F)(F)F)CC1`: the growth was 5.62% (active).

For `CCOC(=O)c1ccccc1SC(C[N+](=O)[O-])c1ccccc1` (centres undefined), the growth is 78% (inactive).

With `CC(C)CC(NC(=O)OCC1c2ccccc2-c2ccccc21)C(=O)O` (centres undefined), the growth was 104% (inactive).

`CN1CCN(Cc2ccc(NC(=O)c3cncc(C#Cc4ccc(N)nc4)c3)cc2C(F)(F)F)CC1`: the growth was 15.6% (inactive).
